The values below come from PubChem BioAssay (Tox21).

Molecules are shown by their SMILES. Inconclusive results are not listed. A number with no mark means an inactive call. Calls come from the whole dose curve; as a rule, active = well fitted activation curve with a large enough effect in the signal ratio in the repeat runs (not every such curve was filed as active); inconclusive = weak or mixed curves; inactive = flat fitted curve, though single readings scatter; the % refers to the signal ratio.
% is set by controls: 0 for no effect and ±100 for the full control effect.

The nature of this assay: p53 small molecule agonists, cell-based qHTS assay (AID 1963582). As to conditions: HCT-116 p53RE-bla reporter, beta-lactamase FRET ratio, 16 h; series mostly up to 66 µM; activation: at the top concentration. From the text: National Center for Advancing Translational Sciences [NCATS]
Division of Preclinical Innovation [DPI]
U.S. Environmental Protection Agency [EPA]
National Institutes of Environmental Health Sciences [NIEHS]
National Toxicology Program [NTP]
U.S. Food and Drug Administration [FDA]
p53, a tumor suppressor protein, is activated following cellular insult, including DNA damage and other cellular stresses. The activation of p53 regulates cell fate by inducing DNA repair, cell cycle arrest, apoptosis, or cellular senescence. The activation of p53, therefore, is a good indicator of DNA damage and other cellular stresses. […] The activation of the reporter gene under culture conditions can be detected by fluorescence intensity. This cell line was used to screen the Tox21 10K compound library in a 1536-well plate format and to identify agonists that activate the p53 signaling pathway.
Tox21 Assay Protocol Summary:
The p53RE-bla cells were dispensed at 4,000 cells/5 ul/well in 1536-well black wall/clear bottom plates using a Multidrop dispenser. After the assay plates were incubated at a 37 C/5% CO2 incubator for 5 hours, 23 nL of compounds dissolved in DMSO, positive controls or DMSO only was transferred to the assay plate by a pin tool. The plates were incubated at 37 C for 16 hours. After 1 uL of LiveBLAzerTM B/G FRET substrate was added using a Flying Reagent Dispenser, the plates were incubated at room temperature for 2 hours, and fluorescence intensity was measured by an Envision plate reader.
(qHTS replaces the single test concentration by a dilution series.)
For `Cc1cccc(Oc2ccccc2)c1`, the “activation” value was -1.16%.

For `C=CC(=O)OCC1CCCO1` (stereo not given), the “activation” value was 1.59%.

Regarding `CCOC(=O)C1=C(C)NC(C)=C(C(=O)OC)C1c1cccc([N+](=O)[O-])c1` (stereo not given), the “activation” value is -0.848% [at 30.3 µM].

As to `CCn1cc(C(=O)O)c(=O)c2cnc(N3CCCC3)nc21`, the activation was 1.25% [at 5.99 µM].

For the molecule `Nc1cc(C(=O)O)ccc1Cl`, the “activation” value was 0.875%.

Turning to `Nc1nc2c(ncn2CCC(CO)CO)c(=O)[nH]1`, the “activation” value is -2.2% [at 30.3 µM].

In the case of `C1CCN(CN2CCCCC2)CC1`, the “activation” value is 3.65%.

`OC1OCCOC1O` (stereo not given): the “activation” value was -3.52%.

For `CCCCCCCCCCCCCCCCCl`, the activation is 0.101% [at 13.5 µM].

For `CCCCCCCC/C=C\CCCCCCCC(=O)OC[C@@H](O)[C@H]1OC[C@H](O)[C@H]1O`, the “activation” value is 0.204%.

As for `FC(F)(F)C(F)(F)C(F)(F)C(F)(F)C(F)(F)C(F)(F)C(F)(F)C(F)(F)C(F)(F)C(F)(F)F`, the activation was -0.0202% [at 5.99 µM].

Regarding `OC1(c2ccccc2)CCNCC1`, the “activation” value was 1.79% [at 30.3 µM].

On to `CC[C@@H](N)CO`, for which the “activation” value is -0.152%.

Regarding `c1ccc(-c2nn[nH]n2)cc1`, the “activation” value was 4.11%.

For `Nc1ccc(C(=O)Oc2ccccc2)c(O)c1`, the “activation” value was 1.65% [at 30.3 µM].

Regarding `CC[N+]1(CC)CCC(=C(c2ccccc2)c2ccccc2)C1C` (stereo not given), the “activation” value is -2.06% [at 30.3 µM].

Consider `O=C(O)CCN(C1(C(=O)NO)CCCC1)S(=O)(=O)c1ccc(Oc2ccc(F)cc2)cc1`, for which the “activation” value is 2.55%.

On to `CCOC(=O)CCCCCCCCC(=O)OCC`, for which the “activation” value is 0.0064%.

On to `CC1=C2[C@H](/C=C(\C)C(=O)O)CC[C@@H](C)[C@H]2CC1`, for which the “activation” value was -14.1%.

With `CCCCN(CCCC)C(=O)N(CCCC)CCCC`, the “activation” value is 0.184%.

`Cc1c(C)n(CCN(C)C)c2ccc(C(=O)OCCN(C)C)cc12`: the “activation” value is 10.6% [at 30.3 µM].

For the molecule `FC(F)(F)C(F)(F)C(F)(F)C(F)(F)C(F)(F)C(F)(F)C(F)(F)C(F)(F)Br`, the “activation” value is -2.24% [at 30.3 µM].

Turning to `CCOc1ccccc1O[C@H](c1ccccc1)[C@H]1CNCCO1`, the “activation” value was 6.56% [at 30.3 µM].

With `O=C(CO)[C@@H](O)[C@H](O)[C@@H](O)CO`, the “activation” value was 1.02% [at 30.3 µM].

Regarding `CCC=O`, the “activation” value is 4.19%.

As for `OC[C@@H](O)[C@H](O)[C@@H](O)[C@@H](O)CO`, the “activation” value is 0.316%.

As to `CC(CC(C)(C)C)CC(C)(C)CC(C)(C)C` (stereo not given), the “activation” value was -0.884% [at 30.3 µM].

For the molecule `O=C(O)c1cc(O)c2c(c1)C(=O)c1cccc(O)c1C2=O`, the “activation” value is -4.55%.

Take `NC(=O)NS(=O)(=O)c1ccc(N)cc1`: the “activation” value was 0.658% [at 30.3 µM].

In the case of `NC(=O)c1ccncc1`, the “activation” value was 1.39%.

For `CC(C)(C)OC(=O)N1C[C@@H](F)C[C@H]1C(=O)O`, the “activation” value was -4.86%.

Turning to `CN1C(C)(C)CCCC1(C)C`, the “activation” value was 0.265% [at 30.3 µM].

`O=c1[nH]c(=O)c2[nH]c(=O)[nH]c2[nH]1`: the activation is 1.49% [at 5.99 µM].

Turning to `C#C[C@]1(OC(C)=O)CC[C@H]2[C@@H]3CCC4=C[C@@H](OC(C)=O)CC[C@@H]4[C@H]3CC[C@@]21C`, the “activation” value is -6.14% [at 30.3 µM].

As for `O=C1CCCCCCCCCCCCCC1`, the “activation” value was 1.11%.

Turning to `CCc1cccc(CC)c1`, the “activation” value was -1.97%.

On to `CC(=O)OCC(=O)[C@@]1(O)CC[C@H]2[C@@H]3CCC4=CC(=O)C=C[C@]4(C)[C@@]3(F)[C@@H](O)C[C@@]21C`, for which the “activation” value is -0.219% [at 30.3 µM].

As to `O=C1N(c2ccccc2)c2ccccc2C1(Cc1ccncc1)Cc1ccncc1`, the “activation” value is 2.27% [at 30.3 µM].

On to `CCOc1cc(OCC)c(C(C)=O)cc1OCC`, for which the “activation” value is -5.25%.

Regarding `CCc1cc(S(=O)(=O)O)c2cc(C(C)C)cccc1-2`, the “activation” value was -1.01% [at 30.3 µM].
